Compounds with a hit are over-represented: about 6.9% of the library has one in this group of screens.
Vif-A3F inh – blocks the Vif interaction with APOBEC3F; Potency, µM (top dose mostly 46.1 µM), without a hit: at the top dose activity, negative = active; AID 602313; HeLa A3F-eYFP + Vif (tagged APOBEC3F with the HIV-1 protein that degrades it), YFP fluorescence increase; hit rate 0.2% among 390,000; also: potency is read from the fitted curve at half-maximal effect; % of control where 0% means no effect; nearly all actives have a fitted effect of over 65% in size
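Fluorescence increase (Ex 488/Em 500-530) after overnight compound treatment at 37 deg C flags inhibition of Vif-driven A3F-eYFP loss in stable HeLa A3F-eYFP/Vif cells seeded overnight beforehand.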
IL1B secr inh – blocks inflammasome-driven IL-1 beta release | AID 743279 | hit rate 4.7% among 360,000 | activity change, % at 57.5 µM | THP-1 LPS/ATP IL-1B secretion, AlphaLISA, 16 h; stronger effect = lower value; in the data active = activity change below about -50%; inconclusive = mostly about -30% to -49%; also: % is scaled to controls: 0 for no effect and ±100 for the full control effect
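Secreted IL-1B measured by AlphaLISA bead assay after 16 h compound exposure of THP-1 cells; compounds (final up to 57.5 uM) added 1 h before LPS (250 ng/mL) and ATP (1.25 mM) stimulation; lower signal means less secretion.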
SW480 rerep – induces DNA re-replication in SW480 colon adenocarcinoma cells. SW480 DNA re-replication, Hoechst DNA content imaging, 48 h. Potency, µM (top dose mostly 46.1 µM), inactives show at the highest dose re-replication activation, most hits filed as activators. hit rate 1.8% among 340,000. AID 624297; also: potency is read from the fitted curve at half-maximal effect; % of control where 0% means no effect; nearly all actives have a fitted effect of over 55% in size
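Per well, 250 cells were exposed to pinned compound for 48 hr. Nuclear DNA was visualised with Hoechst (40 min, 37 C) and total object intensity recorded by fluorescence scanning.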
MCF10A rerep – induces DNA re-replication in MCF 10a normal breast cells; MCF 10A DNA re-replication, Hoechst nuclear intensity, 48 h; Potency, µM (titrated, usually from 46.1 µM), for the others: at the highest dose activity, positive = re-replication, usual class: activators; hit rate 2.9% among 350,000; AID 624296; also: potency is read from the fitted curve at half-maximal effect; % of control where 0% means no effect; nearly all actives have a fitted effect of over 50% in size
Giardia killer – Giardia lamblia killing; activity change, % at 7.66 µM, hits read low; hit rate 0.15% among 340,000; AID 540267; Giardia lamblia trophozoite viability; in the data active = activity change below about -80%; inconclusive = between about -30% and that limit;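 also: parasites exposed to compound for two days anaerobically before the ATP read; % is scaled to controls: 0 for no effect and ±100 for the full control effect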
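Trophozoites 100 cells/well + cpd; 48 hrs, 37 deg C, anaerobic. ATPLite 1-Step added, 15-30 min RT, luminescence read (ATP-based viability).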
Vif-A3G inh – blocks the Vif interaction with human APOBEC3G. Q9HC16. HeLa A3G-eYFP + Vif (tagged APOBEC3G with the HIV-1 protein that degrades it), YFP fluorescence, overnight. Potency, µM (doses to about 46.1 µM), inactives show at the highest dose activity, negative = active, actives largely listed as inhibitors. hit rate 0.076% among 410,000; also: potency is read from the fitted curve at half-maximal effect; % is scaled to controls: 0 for no effect and ±100 for the full control effect; nearly all actives have a fitted effect of over 60% in size
Target sequence (Q9HC16 whole entry, looked up): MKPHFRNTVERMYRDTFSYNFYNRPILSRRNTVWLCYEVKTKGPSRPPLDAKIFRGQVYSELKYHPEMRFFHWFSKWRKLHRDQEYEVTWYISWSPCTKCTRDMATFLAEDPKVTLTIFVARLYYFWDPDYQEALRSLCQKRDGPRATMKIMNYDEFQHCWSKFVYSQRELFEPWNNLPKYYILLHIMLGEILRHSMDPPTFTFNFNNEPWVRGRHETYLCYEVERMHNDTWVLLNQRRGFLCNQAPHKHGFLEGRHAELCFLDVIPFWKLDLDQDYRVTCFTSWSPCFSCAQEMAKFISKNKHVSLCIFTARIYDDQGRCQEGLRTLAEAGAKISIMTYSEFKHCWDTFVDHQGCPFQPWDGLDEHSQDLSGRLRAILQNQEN
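Read-out is eYFP fluorescence (Ex 488/Em 500-530) from Vif-expressing HeLa A3G-eYFP cells; more signal means A3G escaped Vif-mediated degradation. Cells plated overnight, compound pinned in, incubated overnight at 37 deg C.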
Active calls of the source: *; i = inactive; ? = inconclusive; . = not tested or not shown. Unless noted, calls follow the shape of the dose curve; as a rule, active = well fitted curve in the direction sought with a large enough effect; inconclusive = small, poorly fitted or top-dose-only effect, or another doubt; inactive = no such curve, though single readings can be large; an effect the other way counts as inactive or inconclusive.

SMILES	Vif-A3F inh	IL1B secr inh	SW480 rerep	MCF10A rerep	Giardia killer	Vif-A3G inh
COc1ccc(Sc2nnc(Cc3ccccc3)c3ccccc23)cc1	-15.6%	.	?	9.2µM*	2.5	-12.5%
CC1CCCCN1C(=O)COC(=O)c1ccc(S(C)(=O)=O)c([N+](=O)[O-])c1 (stereo not given)	.	.	.	.	-11.7	-26.6%
O=C(/C=C/c1cccc([N+](=O)[O-])c1)c1ccc([N+](=O)[O-])o1	-3.2%	-51.7*	?	1.64µM*	8.8	?
O=C(Nc1ccc2c(c1)CCC2)c1ncoc1-c1ccccc1F	-1.1%	-73.9*	?	23.0%	-3.7	-6.3%
COc1cc(C(=O)N/N=C(\C)Cc2ccccc2)cc(OC)c1OC	4.8%	134.0	2.59µM*	2.06µM*	3.9	?
Cc1cc(-c2ccc(N=Nc3ccc4c(S(=O)(=O)O)cc(S(=O)(=O)O)c(N)c4c3O)c(C)c2)ccc1N=Nc1ccc2c(S(=O)(=O)O)cc(S(=O)(=O)O)c(N)c2c1O	.	.	-2.2%	-7.4%	.	.
Cc1cccc(Cn2cc(C(=O)Nc3ccc(F)c(C(F)(F)F)c3)ccc2=O)c1	-2.7%	.	.	.	.	4.0%
Cc1cccc2c1-c1sc(C(=O)Nc3nccs3)cc1CO2	-1.3%	33.1	7.31µM*	3.66µM*	-14.1	0.0%
O=C(N/N=C/c1cccc2nccnc12)c1ccccc1O	-15.2%	247.7	14.6µM*	?	39.0	-8.2%
C/C(=N\NC(=O)CCC(=O)O)c1c(-c2ccccc2)c2cc(Br)ccc2[nH]c1=O	3.5%	6.5	-6.3%	-3.1%	21.7	-2.8%
Cc1ccc(-n2nc(C)c3c(C)cc(=O)n(CC(=O)NCc4ccc(OC(C)C)cc4)c32)cc1	1.1%	.	.	.	.	-0.8%
COc1ccc(-c2nnc(SCC(=O)NC3CCCCC3)nc2-c2ccc(OC)cc2)cc1	-2.2%	.	.	.	.	0.9%
CCc1ccccc1N(C)C	.	.	.	.	.	-0.1%
COc1cccc(Nc2nc(-c3sc(N)nc3C)cs2)c1	1.7%	0.0	-8.9%	-1.3%	0.7	1.4%
COc1ccc(-c2sc3cc4c(cc3c2-c2ccc(OCCN3CCCCC3)cc2)OCO4)cc1	8.7%	5.6	3.0%	?	14.0	1.9%
CC(C)(C)c1cc(NC(=O)Nc2ccccc2)no1	-11.3%	-53.8*	-15.4%	15.3%	-12.6	-3.8%
CCOc1ccc(-c2nnn(CC#N)n2)cc1OC	-2.1%	37.1	?	10.3µM*	4.1	?
CCN(C(=O)C(C)N1C(=O)/C(=C/c2ccco2)SC1=S)C1CCS(=O)(=O)C1 (stereo not given)	3.0%	-88.3*	4.11µM*	24.4%	-5.1	-0.1%
CCCCn1cnc2c(=O)[nH]c(N)nc21	.	.	.	.	-1.1	0.4%
COc1ccc(CC(N)c2csc(NC(=O)c3cc(C(C)(C)C)oc3C)n2)cc1 (stereo not given)	.	-56.7*	.	.	.	-0.6%
COc1ccc(NC(=O)c2oc3ccc(S(=O)(=O)N4CCC5(CC4)OCCO5)cc3c2C)cc1Cl	-4.9%	.	.	.	.	2.9%
CCN1CCN(c2csc3ccc(C)cc3c2=O)CC1	4.0%	.	.	.	.	-3.3%
CC(=O)Nc1ccc2c(c1)nc(CCNC(=O)c1ccccc1)n2C	10.6%	-21.0	-12.8%	-5.2%	24.7	-11.3%
O=S(=O)(NCc1nc2cccnc2n1Cc1ccccc1)c1ccc2c(c1)CCCC2	12.3%	.	.	.	.	7.1%
CCCOc1ccc(C(=O)Nc2ccc(NC(=O)c3ccccc3)c(Br)c2)cc1	-18.0%	.	.	.	.	7.0%
SMILES	Vif-A3F inh	IL1B secr inh	SW480 rerep	MCF10A rerep	Giardia killer	Vif-A3G inh
COc1ccc(NC(=S)N(CCCN2CCCC2)Cc2cccn2Cc2ccc(Cl)cc2)cc1Cl	10.4%	-51.6*	23.1µM*	20.6µM*	22.1	-22.9%
O=C1/C(=C\c2ccc([N+](=O)[O-])cc2)CCc2ccccc21	-9.9%	?	-1.9%	0.4%	-90.8*	3.0%
Cn1cc(C(C[N+](=O)[O-])c2ccccc2)c2ccccc21 (stereo not given)	0.4%	52.3	10.3µM*	13µM*	0.4	?
Cc1ccc(-c2ccc(=O)n(CCC(=O)NCCc3ccccc3)n2)cc1	2.7%	.	.	.	.	-2.0%
Cc1ccc(S(=O)(=O)c2ccc([N+](=O)[O-])o2)cc1	?	-99.6*	?	?	19.9	-16.9%
CCCCNc1nc(=S)n(-c2ccccc2)c(C)c1C(C)=O	-3.5%	-91.0*	?	?	-8.6	-4.4%
O=C1CCN(Cc2ccc(O)cc2)CCN1[C@H](CO)Cc1ccccc1	-7.6%	16.5	-3.4%	18.7%	9.5	-5.0%
CC(C)=CCC/C(C)=C/CNC(=O)C[C@H]1C[C@H](C(=O)N2CCCCC2)[C@@]2(CCc3ccccc3)c3[nH]c4ccc(Cl)cc4c3CCN2C1=O	6.8%	-3.6	19.2%	15.0%	4.4	2.1%
COc1cccc(-c2csc(N3CCN(C(=S)Nc4ccc(Cl)cc4)CC3)n2)c1	-4.0%	-81.7*	-0.6%	17.6%	-1.9	0.7%
COc1cc(C(=O)NCC(=O)N/N=C(\C)Cc2ccccc2)cc(OC)c1OC	0.1%	20.5	-1.8%	-1.2%	-2.8	0.5%
COc1cccc(N2CC(NC(=O)c3ccc4c(c3)OCO4)CC2=O)c1 (stereo not given)	6.0%	.	.	.	.	11.6%
COc1ccc(NC(=O)Cn2nc(C)c3c(C)n(-c4ccccc4)nc3c2=O)cc1OC	0.2%	.	.	.	.	-1.1%
CCS(=O)(=O)N1CC(=O)N(c2ccc(Cl)cc2C)C(C)(C(=O)NC2CCCCC2)C1 (stereo not given)	-1.3%	.	.	.	.	1.4%
CCOC(=O)c1cc(-c2ccc(F)cc2)n(CCC(=O)NCCc2ccc(C)cc2)c1C	-0.8%	.	.	.	.	-3.7%
Cc1ccccc1CNC(=O)C1CCCCN1S(=O)(=O)c1ccc(F)cc1 (stereo not given)	-7.8%	.	.	.	.	-5.4%
O=C1CCCC(O)=C1C(C#Cc1ccccc1)C1=C(O)CCCC1=O	0.7%	-98.9*	?	?	-22.2	?
CC1CN(C(=O)Nc2ccc(C(=O)NCc3cccc(F)c3)cc2)c2ccccc2S1 (stereo not given)	-3.3%	.	.	.	.	5.5%
Cc1ccc(S(=O)(=O)c2cc3ccccc3oc2=O)cc1	0.2%	-7.1	-9.9%	?	9.5	-17.1%
Cc1cnc(C(=O)N2CCCC(N3CCN(c4cccc(C(F)(F)F)c4)CC3)C2)cn1 (stereo not given)	-8.9%	-62.1*	-0.7%	5.1%	-0.4	2.8%
COc1ccc(Nc2ccc(C(=O)O)cc2[N+](=O)[O-])cc1	-8.3%	27.1	0.1%	2.3%	-16.1	-0.7%
Cc1csc(NC(=O)CSc2ncnc3c2cnn3-c2ccccc2Cl)n1	-11.2%	-17.2	21.2%	22.4µM*	6.3	-10.8%
CCCCN(CCCNC(=O)c1ccc(CS(=O)(=O)c2c(Cl)cccc2Cl)o1)Cc1ccccc1	-0.9%	-4.1	?	13.2%	6.3	2.9%
CC(C)C[C@@H](COCc1cccc(C(F)(F)F)c1)N1CCN(C(=O)c2ccc(C(F)(F)F)cc2)CCC1=O	.	-73.2*	.	.	.	.
Cc1[nH]c2ccccc2c1/C=N/NC(=O)c1cccc(Br)c1	7.0%	-1.3	-2.1%	9.3%	2.3	-15.2%
Nc1c(N(CCC2=CCCCC2)C(=O)COc2ccc(F)cc2Cl)c(=O)[nH]c(=O)n1Cc1ccccc1	-11.3%	-54.8*	0.4%	11.6µM*	-12.1	?

Screening data as filed in PubChem BioAssay.
